Reference: the supplement of paper PMC10849652
Of roughly 8,800 targets only a part is listed; those with a hit were picked by preference. About 0.5% of all pairs of compound and target were hits.

How the values were obtained:
Test in all cases: log2 fold change, soluble protein after heating vs DMSO (PISA); higher = thermal stabilisation; K562 lysate, 10 uM; active = over 0.2 and 3.5 SD of the protein, either way, in both replicates (recomputed)
vemurafenib = compound: CCCS(=O)(=O)Nc1ccc(F)c(C(=O)c2c[nH]c3ncc(-c4ccc(Cl)cc4)cc23)c1F [vemurafenib]
Summary of the method: (§1)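 The values are log-two fold changes in thermal stability compared with solvent controls and come from duplicates. They were obtained by TMTpro 16plex LC-MS/MS, with channel sums equalised, on the supernatant after 21,000xg for 90 min. That supernatant came from crude K562 extract at 1 mg/mL protein treated with 10 μM compound for 30 min, heated for 3 min across 48°C-58°C, pooled and brought to 0.5% NP-40 at 4°C.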

[1] = compound: CCCS(=O)(=O)Nc1ccc(F)c(C(=O)c2c[nH]c3ncc(Cl)cc23)c1F
Summary of the method: as §1

barasertib = compound: CCN(CCCOc1ccc2c(Nc3cc(CC(=O)Nc4cccc(F)c4)[nH]n3)ncnc2c1)CCOP(=O)(O)O [barasertib]
Summary of the method: as §1

[2] = compound: CC[C@@H]1C(=O)N(C)c2cnc(Nc3ccc(C(=O)NC4CCN(C)CC4)cc3OC)nc2N1C1CCCC1
Summary of the method: as §1

volasertib = compound: CC[C@@H]1C(=O)N(C)c2cnc(Nc3ccc(C(=O)N[C@H]4CC[C@H](N5CCN(CC6CC6)CC5)CC4)cc3OC)nc2N1C(C)C [volasertib]
Summary of the method: as §1

[3] = compound: CCn1c(C(=O)N(C2CC2)C2CC2)cc2c3c(ncn3C)c(Nc3cc(C)n(C)n3)nc21
Summary of the method: as §1

[4] = compound: CCn1cc(-c2ccnc3[nH]c(-c4cccc(CN(C)C)c4)cc23)c(-c2ccc(NC(=O)N(C)C)cc2)n1
Summary of the method: as §1

[5] = compound: CN1CCC(CNc2ccc3ncc(-c4cccc(OC(F)(F)F)c4)n3n2)CC1
Summary of the method: as §1

saracatinib = compound: CN1CCN(CCOc2cc(OC3CCOCC3)c3c(Nc4c(Cl)ccc5c4OCO5)ncnc3c2)CC1 [saracatinib]
Summary of the method: as §1

sotrastaurin = compound: CN1CCN(c2nc(C3=C(c4c[nH]c5ccccc45)C(=O)NC3=O)c3ccccc3n2)CC1 [sotrastaurin]
Summary of the method: as §1

alvocidib = compound: CN1CC[C@H](c2c(O)cc(O)c3c(=O)cc(-c4ccccc4Cl)oc23)[C@H](O)C1 [alvocidib]
Summary of the method: as §1

Tubastatin A = compound: CN1CCc2c(c3ccccc3n2Cc2ccc(C(=O)NO)cc2)C1 [Tubastatin A]
Summary of the method: as §1

[6] = compound: CNC(=O)C1=CC=CC=C1NC2=NC(=NC=C2Cl)NC3=C(C=C(C=C3)N4CCOCC4)OC
Summary of the method: as §1

defactinib = compound: CNC(=O)c1ccc(Nc2ncc(C(F)(F)F)c(NCc3nccnc3N(C)S(C)(=O)=O)n2)cc1 [defactinib]
Summary of the method: as §1

[7] = compound: CNc1nc(-c2ccc3c(N)n[nH]c3c2)cc(N2C[C@@H](C(=O)NC3CCCCC3)CC[C@H]2C)n1
Summary of the method: as §1

encorafenib = compound: COC(=O)N[C@@H](C)CNc1nccc(-c2cn(C(C)C)nc2-c2cc(Cl)cc(NS(C)(=O)=O)c2F)n1 [encorafenib]
Summary of the method: as §1

[8] = compound: COC(=O)[C@H](CCSC)NC(=O)C1=C(C=C(C=C1)NC[C@H](CS)N)C2=CC=CC=C2
Summary of the method: as §1

alisertib = compound: COc1cc(Nc2ncc3c(n2)-c2ccc(Cl)cc2C(c2c(F)cccc2OC)=NC3)ccc1C(=O)O [alisertib]
Summary of the method: as §1

[9] = compound: COc1cc2nc(-c3cc(F)ccc3O)nc(N[C@@H]3CNC[C@H]3C(C)(C)O)c2cc1OC
Summary of the method: as §1

gefitinib = compound: COc1cc2ncnc(Nc3ccc(F)c(Cl)c3)c2cc1OCCCN1CCOCC1 [gefitinib]
Summary of the method: as §1

Measured: log2 fold change

KBTBD4 isoform 2 (UniProt Q9NVX7)
Chain of UniProt Q9NVX7 (Q9NVX7 whole entry, looked up): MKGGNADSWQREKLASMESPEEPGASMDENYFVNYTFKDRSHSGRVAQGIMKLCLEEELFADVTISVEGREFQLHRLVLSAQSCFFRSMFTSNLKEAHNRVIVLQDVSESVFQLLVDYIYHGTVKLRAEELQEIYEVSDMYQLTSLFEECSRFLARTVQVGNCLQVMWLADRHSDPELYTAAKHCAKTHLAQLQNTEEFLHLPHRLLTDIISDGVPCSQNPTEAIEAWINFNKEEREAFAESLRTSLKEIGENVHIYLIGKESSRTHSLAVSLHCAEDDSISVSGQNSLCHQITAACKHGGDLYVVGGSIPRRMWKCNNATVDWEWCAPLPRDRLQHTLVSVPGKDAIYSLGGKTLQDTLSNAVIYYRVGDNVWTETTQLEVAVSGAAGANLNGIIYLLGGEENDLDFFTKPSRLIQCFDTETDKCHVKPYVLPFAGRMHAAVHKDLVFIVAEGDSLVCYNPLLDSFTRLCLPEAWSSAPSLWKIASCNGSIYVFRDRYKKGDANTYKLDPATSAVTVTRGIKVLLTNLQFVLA
inactive: vemurafenib 0 | [1] 0.021 | barasertib 0.013 | [2] 0.063 | volasertib -0.022 | [3] 0.031 | [4] -0.04 | [5] -0.032 | saracatinib 0.086 | sotrastaurin 0.032 | alvocidib -0.064 | Tubastatin A -0.048 | [6] -0.016 | defactinib 0.024 | [7] 0.193 | encorafenib 0.048 | [8] -0.08 | alisertib -0.098 | [9] -0.046 | gefitinib 0.121

HMGCL (UniProt P35914)
inactive: vemurafenib -0.017 | [1] 0.01 | barasertib 0.027 | [2] 0.037 | volasertib 0.014 | [3] 0.037 | [4] 0.05 | [5] -0.02 | saracatinib -0.013 | sotrastaurin -0.01 | alvocidib 0.013 | Tubastatin A -0.012 | [6] -0.015 | defactinib 0.059 | [7] 0.055 | encorafenib 0.032 | [8] -0.102 | alisertib -0.031 | [9] -0.016 | gefitinib -0.021

IL18R1 (UniProt Q13478)
inactive: vemurafenib 0.074 | [1] -0.026 | barasertib 0.061 | [2] 0.087 | volasertib 0.044 | [3] -0.184 | [4] -0.284 | [5] 0.085 | saracatinib 0.023 | sotrastaurin -0.064 | alvocidib -0.148 | Tubastatin A 0.008 | [6] -0.106 | defactinib -0.322 | [7] 0.056 | encorafenib 0.116 | [8] 0.142 | alisertib -0.098 | [9] -0.014 | gefitinib -0.039

HMGN5 (UniProt P82970)
inactive: vemurafenib -0.007 | [1] -0.011 | barasertib -0.044 | [2] 0.016 | volasertib 0.013 | [3] -0.044 | [5] -0.164 | saracatinib -0.027 | sotrastaurin -0.029 | alvocidib 0.04 | Tubastatin A 0.045 | [6] -0.029 | defactinib 0.051 | [7] 0.018 | encorafenib -0.029 | [8] -0.023 | alisertib -0.036 | [9] 0.006 | gefitinib -0.028
active: [4] 0.3

GUSB (UniProt P08236)
active: [4] -0.561 | [5] 0.355
inactive: vemurafenib 0.013 | [1] 0.028 | barasertib -0.024 | [2] -0.049 | volasertib 0.053 | [3] 0.027 | saracatinib -0.008 | sotrastaurin 0.038 | alvocidib -0.278 | Tubastatin A 0.022 | [6] 0.017 | defactinib 0.015 | [7] -0.027 | encorafenib 0.089 | [8] -0.019 | alisertib 0.089 | [9] 0.071 | gefitinib -0.049

HNRNPH2 (UniProt P55795)
Chain of UniProt P55795 (P55795 whole entry, looked up): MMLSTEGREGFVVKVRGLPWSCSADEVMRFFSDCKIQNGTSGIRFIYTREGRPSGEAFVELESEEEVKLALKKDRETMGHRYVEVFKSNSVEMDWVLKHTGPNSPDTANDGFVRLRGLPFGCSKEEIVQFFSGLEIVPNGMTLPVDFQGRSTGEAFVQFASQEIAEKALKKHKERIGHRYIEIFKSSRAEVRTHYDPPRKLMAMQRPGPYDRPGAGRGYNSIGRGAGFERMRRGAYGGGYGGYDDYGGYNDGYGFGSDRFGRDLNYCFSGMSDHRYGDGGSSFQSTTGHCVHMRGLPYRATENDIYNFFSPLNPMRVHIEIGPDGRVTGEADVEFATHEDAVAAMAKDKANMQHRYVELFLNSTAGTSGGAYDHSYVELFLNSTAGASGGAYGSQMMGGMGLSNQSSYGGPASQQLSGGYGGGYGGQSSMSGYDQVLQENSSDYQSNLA
inactive: vemurafenib -0.004 | [1] 0.025 | barasertib -0.003 | [2] 0.05 | volasertib -0.056 | [3] 0.008 | [4] -0.01 | [5] -0.056 | saracatinib -0.025 | sotrastaurin -0.074 | alvocidib -0.003 | Tubastatin A -0.209 | [6] 0.02 | defactinib 0.019 | [7] -0.043 | encorafenib 0.037 | [8] -0.032 | alisertib -0.004 | [9] -0.007 | gefitinib -0.047

HMGN4 (UniProt O00479)
active: [4] 1.29
inactive: vemurafenib -0.015 | [1] 0.016 | barasertib -0.003 | [2] 0.453 | volasertib 0.003 | [3] 0.022 | [5] -0.595 | saracatinib -0.173 | sotrastaurin -0.099 | alvocidib 0.581 | Tubastatin A -0.001 | [6] 0.01 | defactinib 0.122 | [7] 0.235 | encorafenib -0.072 | [8] -0.046 | alisertib -0.074 | [9] -0.036 | gefitinib 0.111

GSK3A (UniProt P49840)
Chain of UniProt P49840 (P49840 whole entry, looked up): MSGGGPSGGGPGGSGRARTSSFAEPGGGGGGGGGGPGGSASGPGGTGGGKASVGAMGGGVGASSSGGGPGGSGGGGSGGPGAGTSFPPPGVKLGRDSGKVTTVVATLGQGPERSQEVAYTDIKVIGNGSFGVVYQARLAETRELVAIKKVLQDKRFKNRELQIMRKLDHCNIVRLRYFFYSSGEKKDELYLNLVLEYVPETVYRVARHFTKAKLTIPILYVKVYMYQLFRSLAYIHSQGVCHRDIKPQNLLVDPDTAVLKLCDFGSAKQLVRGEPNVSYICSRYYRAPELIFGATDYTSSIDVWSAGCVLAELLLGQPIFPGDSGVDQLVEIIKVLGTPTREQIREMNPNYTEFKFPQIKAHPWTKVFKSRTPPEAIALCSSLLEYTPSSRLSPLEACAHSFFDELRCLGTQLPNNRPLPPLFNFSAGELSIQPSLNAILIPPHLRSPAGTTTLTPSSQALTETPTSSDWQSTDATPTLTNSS
inactive: vemurafenib -0.013 | [1] 0.006 | barasertib -0.04 | [2] -0.015 | volasertib -0.01 | [3] 0.026 | [4] -0.133 | [5] 0.154 | saracatinib 0.01 | Tubastatin A -0.089 | [6] 0.05 | defactinib 0.353 | [7] -0.042 | encorafenib 0.161 | [8] -0.118 | alisertib -0.03 | [9] -0.015 | gefitinib 0.003
active: sotrastaurin 0.535 | alvocidib 0.53

IGF2BP3 (UniProt O00425)
Chain of UniProt O00425 (O00425 whole entry, looked up): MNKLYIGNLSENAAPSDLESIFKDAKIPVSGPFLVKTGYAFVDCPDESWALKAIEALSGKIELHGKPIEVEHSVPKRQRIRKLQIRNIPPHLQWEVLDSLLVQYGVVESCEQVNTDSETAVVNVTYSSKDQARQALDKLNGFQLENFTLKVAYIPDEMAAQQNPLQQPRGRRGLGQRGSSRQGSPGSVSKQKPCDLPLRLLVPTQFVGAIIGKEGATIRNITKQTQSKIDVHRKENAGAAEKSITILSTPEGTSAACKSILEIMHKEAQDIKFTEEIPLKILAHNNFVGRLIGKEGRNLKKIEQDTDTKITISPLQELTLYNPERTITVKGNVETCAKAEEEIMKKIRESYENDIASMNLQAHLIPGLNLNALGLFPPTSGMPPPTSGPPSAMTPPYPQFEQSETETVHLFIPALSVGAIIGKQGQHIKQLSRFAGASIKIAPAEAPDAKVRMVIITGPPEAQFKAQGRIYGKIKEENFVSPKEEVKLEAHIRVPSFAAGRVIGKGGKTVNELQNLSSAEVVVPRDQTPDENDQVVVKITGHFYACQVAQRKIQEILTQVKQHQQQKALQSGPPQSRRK
inactive: vemurafenib 0.024 | [1] 0.006 | barasertib 0.016 | [2] -0.106 | volasertib -0.025 | [3] -0.016 | [4] -0.062 | [5] -0.022 | saracatinib 0.026 | sotrastaurin 0.011 | alvocidib 0.012 | Tubastatin A -0.147 | [6] -0.022 | defactinib -0.028 | [7] -0.016 | encorafenib -0.022 | [8] 0.218 | alisertib 0.006 | [9] -0.003 | gefitinib -0.017

HNRNPM (UniProt P52272)
Chain of UniProt P52272 (P52272 whole entry, looked up): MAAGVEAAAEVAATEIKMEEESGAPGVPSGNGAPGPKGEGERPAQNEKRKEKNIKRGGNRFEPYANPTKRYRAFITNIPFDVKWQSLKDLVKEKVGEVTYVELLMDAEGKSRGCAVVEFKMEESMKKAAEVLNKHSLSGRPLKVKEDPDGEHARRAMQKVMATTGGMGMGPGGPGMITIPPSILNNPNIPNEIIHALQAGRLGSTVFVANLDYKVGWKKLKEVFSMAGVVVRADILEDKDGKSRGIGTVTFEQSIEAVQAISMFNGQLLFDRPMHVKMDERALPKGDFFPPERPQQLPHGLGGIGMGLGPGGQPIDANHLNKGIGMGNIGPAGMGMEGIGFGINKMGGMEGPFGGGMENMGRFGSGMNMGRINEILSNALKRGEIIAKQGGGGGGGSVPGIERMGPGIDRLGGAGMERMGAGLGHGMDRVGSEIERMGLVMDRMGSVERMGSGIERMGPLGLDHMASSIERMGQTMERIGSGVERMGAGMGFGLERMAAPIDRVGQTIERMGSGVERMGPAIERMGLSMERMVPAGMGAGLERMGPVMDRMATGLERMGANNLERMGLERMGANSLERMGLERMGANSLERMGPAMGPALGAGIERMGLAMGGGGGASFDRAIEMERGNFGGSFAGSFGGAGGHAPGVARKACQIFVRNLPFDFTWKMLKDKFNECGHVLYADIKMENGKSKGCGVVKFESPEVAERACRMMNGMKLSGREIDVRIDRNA
inactive: vemurafenib -0.017 | [1] -0.013 | barasertib 0.079 | [2] 0.027 | volasertib -0.107 | [3] 0.046 | [4] -0.017 | [5] -0.01 | saracatinib 0.055 | sotrastaurin 0.024 | alvocidib -0.01 | Tubastatin A -0.096 | [6] 0.022 | defactinib 0.045 | [7] -0.067 | encorafenib 0.166 | [8] -0.035 | alisertib 0.069 | [9] 0.037 | gefitinib 0.012

IFITM3 (UniProt Q01628)
Chain of UniProt Q01628 (Q01628 whole entry, looked up): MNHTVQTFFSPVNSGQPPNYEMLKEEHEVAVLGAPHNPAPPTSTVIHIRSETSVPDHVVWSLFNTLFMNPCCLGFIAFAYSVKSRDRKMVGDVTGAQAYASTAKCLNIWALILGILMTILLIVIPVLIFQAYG
inactive: vemurafenib -0.046 | [1] 0.079 | barasertib 0.342 | [2] -0.06 | volasertib -0.025 | [3] 0.026 | [4] -0.11 | [5] 0.112 | saracatinib -0.041 | sotrastaurin 0.052 | alvocidib -0.001 | Tubastatin A -0.329 | [6] 0.01 | defactinib 0.118 | [7] 0.042 | encorafenib 0.043 | [8] -0.142 | alisertib 0.109 | [9] -0.137 | gefitinib 0.291

GYPA (UniProt P02724)
Chain of UniProt P02724 (P02724 whole entry, looked up): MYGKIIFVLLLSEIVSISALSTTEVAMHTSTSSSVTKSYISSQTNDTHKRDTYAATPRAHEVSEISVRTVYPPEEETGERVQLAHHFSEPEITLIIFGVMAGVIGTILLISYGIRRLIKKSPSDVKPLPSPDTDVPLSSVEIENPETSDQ
inactive: vemurafenib -0.011 | [1] -0.008 | barasertib 0.254 | [2] 0.188 | volasertib 0.009 | [3] -0.081 | [5] -0.259 | saracatinib 0.01 | sotrastaurin 0.011 | alvocidib 0.311 | Tubastatin A 0.068 | [6] 0.005 | defactinib 0.063 | [7] 0.207 | encorafenib -0.004 | [8] -0.015 | [9] 0.06
active: [4] 0.587

GIT1 (UniProt Q9Y2X7)
inactive: vemurafenib -0.073 | [1] 0.028 | barasertib -0.008 | [2] -0.044 | volasertib -0.043 | [3] -0.007 | [4] 0.132 | [5] 0.046 | saracatinib 0 | sotrastaurin 0.012 | alvocidib 0.015 | Tubastatin A -0.04 | [6] 0.022 | defactinib 0.023 | [7] -0.084 | encorafenib 0.002 | [8] 0.026 | alisertib 0.05 | [9] -0.011 | gefitinib -0.031

GSK3B isoform 2 (UniProt P49841)
Chain of UniProt P49841 (P49841 whole entry, looked up): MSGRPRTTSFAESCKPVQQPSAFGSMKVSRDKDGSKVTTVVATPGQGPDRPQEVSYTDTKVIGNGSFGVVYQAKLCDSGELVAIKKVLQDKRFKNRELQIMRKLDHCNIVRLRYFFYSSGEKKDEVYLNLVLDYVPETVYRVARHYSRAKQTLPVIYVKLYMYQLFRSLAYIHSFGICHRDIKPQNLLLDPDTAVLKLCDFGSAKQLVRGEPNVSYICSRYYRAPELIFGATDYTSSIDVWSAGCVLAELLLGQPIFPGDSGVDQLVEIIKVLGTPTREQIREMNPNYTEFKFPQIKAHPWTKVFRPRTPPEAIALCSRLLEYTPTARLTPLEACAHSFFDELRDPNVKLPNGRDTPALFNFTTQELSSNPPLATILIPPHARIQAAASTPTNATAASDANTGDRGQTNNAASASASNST
inactive: vemurafenib -0.009 | [1] 0.038 | barasertib 0.026 | [2] -0.015 | volasertib -0.093 | [3] -0.011 | [4] -0.013 | [5] 0.096 | saracatinib -0.049 | sotrastaurin 0.601 | alvocidib 0.518 | Tubastatin A -0.077 | [6] 0.015 | defactinib 0.562 | [7] 0.114 | encorafenib 0.425 | [8] -0.114 | [9] 0 | gefitinib 0.029

GSE1 (UniProt Q14687)
Chain of UniProt Q14687 (Q14687 whole entry, looked up): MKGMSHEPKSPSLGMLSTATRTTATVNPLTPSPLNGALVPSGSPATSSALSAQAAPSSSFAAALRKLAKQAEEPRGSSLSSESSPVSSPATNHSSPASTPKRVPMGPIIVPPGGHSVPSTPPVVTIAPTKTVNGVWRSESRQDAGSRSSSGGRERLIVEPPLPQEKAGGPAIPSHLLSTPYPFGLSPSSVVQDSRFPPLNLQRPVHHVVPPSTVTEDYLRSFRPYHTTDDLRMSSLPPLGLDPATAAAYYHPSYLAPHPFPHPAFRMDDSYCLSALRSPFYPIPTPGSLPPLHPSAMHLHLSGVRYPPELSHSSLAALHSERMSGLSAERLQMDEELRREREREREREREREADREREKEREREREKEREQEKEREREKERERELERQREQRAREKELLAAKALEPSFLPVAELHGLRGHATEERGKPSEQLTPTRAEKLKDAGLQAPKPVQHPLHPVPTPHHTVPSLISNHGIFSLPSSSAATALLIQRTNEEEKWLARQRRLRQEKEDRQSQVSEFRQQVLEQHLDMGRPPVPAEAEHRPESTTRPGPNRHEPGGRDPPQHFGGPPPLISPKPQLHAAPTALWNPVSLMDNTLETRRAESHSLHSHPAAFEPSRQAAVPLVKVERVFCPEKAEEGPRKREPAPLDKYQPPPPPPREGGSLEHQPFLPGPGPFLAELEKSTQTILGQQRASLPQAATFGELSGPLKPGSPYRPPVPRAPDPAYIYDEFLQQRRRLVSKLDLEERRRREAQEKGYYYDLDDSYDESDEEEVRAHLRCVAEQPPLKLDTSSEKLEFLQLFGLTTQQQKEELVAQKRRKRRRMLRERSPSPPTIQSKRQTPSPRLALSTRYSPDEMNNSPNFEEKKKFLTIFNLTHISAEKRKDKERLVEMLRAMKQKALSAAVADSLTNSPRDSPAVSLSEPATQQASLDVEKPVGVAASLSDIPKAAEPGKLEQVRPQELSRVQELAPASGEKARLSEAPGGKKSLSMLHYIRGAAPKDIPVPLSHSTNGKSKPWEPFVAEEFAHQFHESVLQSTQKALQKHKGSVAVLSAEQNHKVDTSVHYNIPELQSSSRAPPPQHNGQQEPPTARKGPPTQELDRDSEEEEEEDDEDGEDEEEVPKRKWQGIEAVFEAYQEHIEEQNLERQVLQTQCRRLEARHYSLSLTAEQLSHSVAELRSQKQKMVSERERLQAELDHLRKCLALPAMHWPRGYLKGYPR
inactive: vemurafenib -0.018 | [1] 0.035 | barasertib 0.011 | [2] -0.015 | volasertib -0.026 | [3] 0.007 | [4] -0.074 | [5] -0.009 | saracatinib 0.031 | sotrastaurin 0.049 | alvocidib -0.032 | Tubastatin A -0.155 | [6] 0.014 | defactinib -0.006 | [7] -0.001 | encorafenib 0.017 | [8] 0.05 | alisertib -0.017 | [9] 0.027 | gefitinib 0.013

GOLPH3L (UniProt Q9H4A5)
Chain of UniProt Q9H4A5 (Q9H4A5 whole entry, looked up): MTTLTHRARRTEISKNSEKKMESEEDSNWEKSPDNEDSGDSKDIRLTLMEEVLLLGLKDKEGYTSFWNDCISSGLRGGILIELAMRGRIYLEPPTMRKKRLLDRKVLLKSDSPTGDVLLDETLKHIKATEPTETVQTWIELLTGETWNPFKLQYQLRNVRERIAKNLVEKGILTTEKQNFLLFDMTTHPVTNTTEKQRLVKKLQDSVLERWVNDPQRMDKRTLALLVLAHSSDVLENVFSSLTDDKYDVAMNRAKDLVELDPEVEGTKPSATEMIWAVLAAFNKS
inactive: vemurafenib 0.068 | [1] 0.025 | barasertib 0.033 | [2] -0.055 | volasertib -0.023 | [3] 0.048 | [4] -0.034 | [5] -0.08 | saracatinib 0.046 | sotrastaurin -0.092 | alvocidib 0.018 | Tubastatin A -0.083 | [6] -0.005 | defactinib -0.077 | [7] 0.008 | encorafenib 0.063 | alisertib 0.026 | [9] -0.059 | gefitinib 0.018
active: [8] -0.395
